# System: MRCKA
# Settings: concentration: 1 μM, replicates: in singlicate; n = 1
# 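Also: KINOMEscan kinase panel screen.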
row,Structure (SMILES),%Inh [%]
1,COC(=O)Nc1nc2ccc(Oc3ccc(CC(=O)Nc4cc(C(F)(F)F)ccc4F)cc3)cc2[nH]1 [GW680903],39
2,COc1ccc(C2=C(Nc3cccc(O)c3)C(=O)NC2=O)cc1 [SB-390766],0
3,CN(C)c1ncnc2nc[nH]c12 [SKF-31736],11
4,Cc1cc(-c2ccnc(Nc3cccc(C#N)c3)n2)cc(C)c1O [GSK1440913],5

# System: T1, MRCKB
# T1 construct: gene CDC42BPB
# Settings: concentration: 1 μM, replicates: in singlicate; n = 1
row,Structure (SMILES),%Inh [%]
1,N#CC1(c2cccc(C(=O)Nc3cccc(Oc4ccc5nc(NC(=O)C6CC6)sc5n4)c3)c2)CC1,0
2,O=C(Nc1n[nH]c2nc(-c3ccccc3)ccc12)C1CC1 [SB-708999],0
3,CC(C)c1nc(-c2cccc(NS(=O)(=O)c3c(F)cccc3F)c2)c(-c2ccnc(Nc3ccc(N4CCOCC4)nc3)n2)s1.Cl [GSK1723980],0
4,Cl.Cl.NCC(NC(=O)c1cc(-c2cccnc2)c(-c2ccnc3[nH]ccc23)s1)c1ccccc1 (centres unmarked) [GSK1323434],35
5,COC(=O)Nc1nc2cc(Oc3ccc(NC(=O)Nc4cccc(SC)c4)cc3)ccc2[nH]1.Cl [GW697999],0
6,O=C(Nc1n[nH]c2nc(-c3ccccc3O)ccc12)C1CC1 [SB-711880],0
7,O=C(Nc1n[nH]c2cc(-c3cccs3)ccc12)C1CC1 [SB-731284],0
8,O=C(Nc1c(F)cccc1F)c1cc(C(=O)c2ccccc2F)c[nH]1 [GSK1326180],0
9,Cc1ccc(Nc2ccnc(Nc3ccc(C)c(F)c3)n2)cc1O.Cl [GW582868],0
10,COc1cccc(-c2nc(-c3ccccc3)[nH]c2-c2ccncc2)c1 [SB-610250],0
11,CCn1cnc2c(NCc3ccccc3)ncnc21 [SKF-96418],0
12,Cl.Cl.NC(CNC(=O)c1cc(Br)c(-c2ccnc3[nH]ccc23)s1)c1ccccc1 (centres unmarked) [GSK1322949],93.7
13,CN(c1ccc(F)c(NC(=O)c2cccc(OC(C)(C)C#N)c2Cl)c1)c1ccc2nc(NC(=O)C3CC3)sc2n1,0
14,Fc1cc(Cl)ccc1Nc1ccnc2cc(-c3ccc(CN4CCOCC4)o3)ccc12 [GW560109],0
15,COc1cc(Nc2ccnc3cc(-c4ccncc4)ccc23)cc(OC)c1OC.Cl [GW494610],4
16,Cc1ccc(O)cc1Nc1ccnc2cc(-c3ccc(CN4CCCCC4)o3)ccc12 [GW557777],0
17,Nc1ncc(-c2ccc3nccc(-c4ccncc4)c3c2)cc1S(=O)(=O)N1CCCCC1 [GSK1693850],0
18,COc1ccc(C)c(Nc2ccnc(Nc3ccc(-c4cnc[nH]4)cc3)n2)c1.Cl [GW784041],5
19,Fc1cc(Cl)ccc1Nc1ccnc2cc(-c3ccc(CN4CCSCC4)o3)ccc12 [GW560106],4

row,Structure (SMILES),%Inh [%]
1,Cc1ccc(NC(=O)c2ccnc(N3CCCCC3)c2)cc1-c1ccc(C(=O)NCC2CC2)cc1 [GW775610],9
2,CCOc1nccc(-c2c(-c3ccc(F)cc3)ncn2C2CCNCC2)n1 [SB-249175],26
3,O=C(O)C(F)(F)F.O=c1[nH]ccc2nc(N[C@@H]3CCNC3)nc(Nc3ccc4c(c3)S(=O)(=O)CC4)c12 [GSK2181306],54
4,c1ccc(Oc2ccc(Nc3ccnc4cc(-c5ccc(CN6CCCCC6)o5)ccc34)cc2)nc1 [GW567143],0
5,Cc1ccc(C)c(NC(=O)Nc2ccc(C)c(-c3ccc(C(=O)Nc4ccncc4)cc3)c2)c1 [GSK1398473],21
6,Cn1cc(-c2cnc(N)c3c(-c4ccc5c(c4)CCN5C(=O)Cc4ccccc4)csc23)cn1 [GSK2593074],10
7,O=C(O)C(F)(F)F.O=c1[nH]ccc2nc(N[C@@H]3CCNC3)nc(Nc3cc(Cl)cc(Cl)c3)c12 [GSK2188764],35
8,Cl.O=C(Nc1ccc(Oc2ccc3[nH]c(NC(=O)c4ccco4)nc3c2)cc1)Nc1cc(C(F)(F)F)ccc1F [GW683134],0
9,Cc1cccc(Nc2nc(NCCN)ncc2C(N)=O)c1 [GSK1292139],0
10,CC(C)NCC(Cc1ccccc1)NC(=O)c1cc(Br)c(-c2ccnc3[nH]ccc23)s1.Cl.Cl (centres unmarked) [GSK1383281],89
11,Nc1cccc(-c2ccc3c(N)n[nH]c3c2)c1 [GSK2193613],0
12,COc1cc(Nc2nccc(N3CCC(NS(=O)(=O)c4ccc(NC(C)=O)cc4)CC3)n2)cc(OC)c1OC [GSK1379825],80
13,Cc1nn2c(=O)cc(N3CCO[C@H](C)C3)nc2n1Cc1cccc(Cl)c1Cl [GSK2373693],60
14,CN1CCN(Cc2ccc(NC(=O)Nc3ccc(N(C)c4ccnc(Nc5ccc(CS(C)(=O)=O)cc5)n4)cc3)cc2)CC1.Cl [GW827654],30
15,COC(=O)Nc1nc2ccc(Oc3ccc(CC(=O)Nc4cc(C(F)(F)F)ccc4F)cc3)cc2[nH]1 [GW680903],0
16,COc1ccc(C2=C(Nc3cccc(O)c3)C(=O)NC2=O)cc1 [SB-390766],2
17,CN(C)c1ncnc2nc[nH]c12 [SKF-31736],0
18,Cc1cc(-c2ccnc(Nc3cccc(C#N)c3)n2)cc(C)c1O [GSK1440913],0

# From PMC5540273 (PLoS ONE, 2017)
